DUX4 txn inh – inhibitors of DUX4-driven ZSCAN4 reporter expression, primary screen, 293T cells, Gaussia and Italica luciferase; 37,000 compounds, 0.8% hits; AID 1224904, 2016; activity change, negative = inhibition, % (no concentration beside the values); 293T-iDUX4 ZSCAN4-Gaussia luciferase reporter, 24 h; stronger effect = lower value;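 active = mean inhibition of at least 10% in the main channel, exceeding the control channel by a set limit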;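 also: 0% = median of neutral control wells and -100% = median of positive control wells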
Active calls of the source: *; ! = repeats disagree. Only a selection was taken, and hits are over-represented in it overall.

Results for O=C(C1CC1)N1[C@@H](CO)[C@@H]2c3ccccc3N(S(=O)(=O)c3ccc(F)cc3)C[C@@H]21 ?
DUX4 txn inh: 2.8

How did COc1cccc(-c2ccc([C@H]3[C@H](CO)N4C(=O)CN(C(=O)CN5CCOCC5)C[C@@H]34)cc2)c1 do in these assays?
DUX4 txn inh: 7.0

Results for CCNC(=O)C[C@@H]1CC[C@H]2[C@@H](COC[C@@H](O)CN2C(=O)c2ccccn2)O1 ?
DUX4 txn inh: 6.9

What do the screens show for `O=S(=O)(c1ccccc1F)N1C[C@@H]2N[C@H](C1)C2c1ccc(-c2cncnc2)cc1` (stereo partly specified)?
DUX4 txn inh: -14.3*

Results for O=S(=O)(c1ccc(F)cc1)N1CCCCN2[C@@H](CO)[C@@H](c3ccc(C4=CCCCC4)cc3)[C@@H]2C1 ?
DUX4 txn inh: -4.4

Results for C/C=C/c1ccc([C@@H]2[C@@H](CO)N3CCCCN(C(=O)Nc4ccc(OC)cc4)C[C@@H]23)cc1 ?
DUX4 txn inh: -26.5*

How did COc1ccc(NC(=O)N2C[C@@H]3N[C@H](C2)C3c2ccc(-c3ccncc3)cc2)cc1 (stereo partly specified) do in these assays?
DUX4 txn inh: 7.6

What do the screens show for `O=C(NCC1CC1)[C@H]1[C@H](CO)[C@H]2Cn3c(ccc(-c4ccccc4)c3=O)[C@H]2N1CC1CC1`?
DUX4 txn inh: -2.6

How did C[C@@H]1CN([C@@H](C)CO)C(=O)c2c(c3ccccc3n2C)-c2ccccc2CO[C@@H]1CN(C)Cc1ccc(Cl)c(Cl)c1 do in these assays?
DUX4 txn inh: 11.6

Results for O=C(Nc1ccc(F)cc1)N1CCCCN2[C@H](C1)[C@H](c1ccc(C#CC3CC3)cc1)[C@@H]2CO ?
DUX4 txn inh: 24.3

What do the screens show for `O=S(=O)(c1ccc(F)cc1)N1CCCCN2[C@@H](CO)[C@H](c3ccc(C#CC4CC4)cc3)[C@@H]2C1`?
DUX4 txn inh: -25.9*

How did CS(=O)(=O)N1CCCCN2[C@H](CO)[C@@H](c3ccc(-c4cccc(C#N)c4)cc3)[C@H]2C1 do in these assays?
DUX4 txn inh: 2.5

Results for C[C@H](O)C#Cc1ccc([C@H]2[C@H]3CN(S(=O)(=O)c4ccccc4)CCCCN3[C@H]2CO)cc1 ?
DUX4 txn inh: 1.9

Results for COc1ccc(S(=O)(=O)N2CCCCN3[C@H](CO)[C@@H](c4ccc(C5=CCCC5)cc4)[C@@H]3C2)cc1 ?
DUX4 txn inh: 0.8

Results for CC(C)(O)C#Cc1ccc([C@@H]2[C@@H](CO)N3CCCCN(C(=O)c4ccc(F)cc4)C[C@H]23)cc1 ?
DUX4 txn inh: 0.9

Results for O=C(Cc1ccncc1)N1C[C@@H]2N[C@H](C1)C2c1ccc(/C=C/c2ccccc2)cc1 (stereo partly specified) ?
DUX4 txn inh: -28.4*!

Results for CCCC#Cc1ccc([C@@H]2[C@@H](CO)N3CCCCN(Cc4ccncc4)C[C@@H]23)cc1 ?
DUX4 txn inh: 9.1

What do the screens show for `CN(C)C(=O)c1ccc(-c2ccc([C@@H]3[C@H](CO)N4CCCCN(CCC(F)(F)F)C[C@@H]34)cc2)cc1`?
DUX4 txn inh: 2.5

Results for N#C[C@@H]1[C@H](c2ccc(-c3ccc(F)cc3)cc2)[C@@H](CO)N1C(=O)Cc1ccccc1 ?
DUX4 txn inh: -0.9

How did CN(C)CC(=O)Nc1ccc2c(c1)[C@@H]1C[C@@H](CC(=O)NCc3ccc(-c4ccccc4)cc3)O[C@H](CO)[C@@H]1O2 do in these assays?
DUX4 txn inh: -5.2

What do the screens show for `N#Cc1cccc(-c2ccc(C3[C@H]4CNC[C@@H]3N4Cc3cccc(-c4ccncc4)c3)cc2)c1` (stereo partly specified)?
DUX4 txn inh: -4.5

What do the screens show for `C[C@@H]1CN([C@H](C)CO)S(=O)(=O)c2ccc(C#Cc3ccccc3F)cc2O[C@H]1CN(C)CC1CCOCC1`?
DUX4 txn inh: 1.1

What do the screens show for `C[C@@H]1CN([C@@H](C)CO)C(=O)c2c(c3ccccc3n2C)-c2ccccc2CO[C@H]1CN(C)Cc1ccncc1`?
DUX4 txn inh: -6.3

How did O=C(c1ccccc1F)N1CC[C@@H]2[C@@H](CO)Nc3ccc(C#Cc4ccccc4F)cc3[C@@H]21 do in these assays?
DUX4 txn inh: -2.9

Results for CC(C)NC(=O)N1CC2(C1)[C@@H](c1ccccc1)[C@H](CO)N2C(=O)c1ccccn1 ?
DUX4 txn inh: 10.7

What do the screens show for `CNC(=O)C[C@@H]1CC[C@H]2[C@@H](COC[C@H](O)CN2Cc2ccccc2F)O1`?
DUX4 txn inh: 4.7

Results for C[C@H](NC(=O)C[C@@H]1C[C@H]2c3cc(NC(=O)Nc4ccc(C(F)(F)F)cc4)ccc3O[C@H]2[C@H](CO)O1)c1ccccc1 ?
DUX4 txn inh: -13.9*

How did C[C@@H]1CN([C@@H](C)CO)C(=O)c2c(c3ccccc3n2C)-c2ccccc2CO[C@H]1CN(C)Cc1cccc(O)c1 do in these assays?
DUX4 txn inh: -9.3

Results for CO[C@@H]1CN(C)C(=O)c2cc(NC(=O)c3nc4ccccc4s3)ccc2OC[C@H](C)NC[C@H]1C ?
DUX4 txn inh: -8.0

Results for COc1ccccc1-c1ccc(C2[C@@H]3CN(Cc4cccc(F)c4)C[C@H]2N3)cc1 (stereo partly specified) ?
DUX4 txn inh: -48.4*

How did COc1cccc(S(=O)(=O)N2C[C@@H]3N[C@H](C2)C3c2ccc(-c3ccccc3C)cc2)c1 (stereo partly specified) do in these assays?
DUX4 txn inh: -35.6*!

Results for COCC#Cc1ccc([C@@H]2[C@@H](CO)N3C(=O)CN(C(=O)Nc4ccc(F)cc4)C[C@@H]23)cc1 ?
DUX4 txn inh: 0.0

How did Cc1cccc(-c2ccc(C3[C@@H]4CN(Cc5cccc(F)c5)C[C@H]3N4)cc2)c1 (stereo partly specified) do in these assays?
DUX4 txn inh: -54.7*!

Results for O=S(=O)(c1ccccc1)N1CCCCN2[C@H](C1)[C@@H](c1ccc(C#Cc3cccnc3)cc1)[C@@H]2CO ?
DUX4 txn inh: 0.3

Results for COc1ccccc1-c1ccc(C2[C@@H]3CN(C(=O)c4ccncc4)C[C@H]2N3)cc1 (stereo partly specified) ?
DUX4 txn inh: 8.5

What do the screens show for `C[C@@H]1CN([C@@H](C)CO)C(=O)c2ccccc2-c2ccccc2CO[C@@H]1CN(C)Cc1cccc(F)c1`?
DUX4 txn inh: 12.1

What do the screens show for `COc1ccccc1C#Cc1ccc([C@H]2[C@H](CO)N3CCCCN(CCC(F)(F)F)C[C@@H]23)cc1`?
DUX4 txn inh: -60.6*

Results for C[C@H](CO)N1C[C@H](C)[C@@H](CN(C)Cc2cccc(C(=O)O)c2)OCc2ccccc2-c2c(n(C)c3ccccc23)C1=O ?
DUX4 txn inh: -0.7

Results for C[C@@H]1CCCCO[C@H](CN(C)Cc2ccc(C(F)(F)F)cc2)[C@@H](C)CN([C@@H](C)CO)C(=O)c2cc(NC(=O)CCCN(C)C)ccc2O1 ?
DUX4 txn inh: 1.8

How did c1cc(-c2ccc(C3[C@@H]4CN(Cc5nccs5)C[C@H]3N4)cc2)ccn1 (stereo partly specified) do in these assays?
DUX4 txn inh: -1.1

What do the screens show for `CCC(=O)N1[C@H](CO)[C@@H](c2ccc(-c3ccc(F)cc3)cc2)C12CN(C(C)=O)C2`?
DUX4 txn inh: 3.7
